Hit rate of the full screen: of about 340,000 compounds, about 2,100 (0.62%) were called active.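 How the source made its calls: active means first-screen hits whose inhibition reached a set limit at any dose in the follow-up dose series; inconclusive means inhibition above the set first-screen limit but never retested; inactive means the rest.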 Only a sample is shown. Entries with a potency or affinity are not part of this list.

For this assay, the target named is Rac GTPase-activating protein 1 (Homo sapiens) (UniProt Q9H0H5). The experiment in a line: blockers of MgcRacGAP-driven Rac1 GTP hydrolysis – biochemical, ADP Hunter fluorescence, primary and confirmatory, confirmation (AID 624330).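 Further: fluorescence reports GDP produced by GAP-driven GTP hydrolysis.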 To be noted: MgcRacGAP-stimulated Rac1 GTP hydrolysis, at 30 µM, hits give high values, GST-tagged Rac1 F28L mutant substrate.
Sequence of Rac GTPase-activating protein 1 (Homo sapiens) (Q9H0H5 whole entry, looked up): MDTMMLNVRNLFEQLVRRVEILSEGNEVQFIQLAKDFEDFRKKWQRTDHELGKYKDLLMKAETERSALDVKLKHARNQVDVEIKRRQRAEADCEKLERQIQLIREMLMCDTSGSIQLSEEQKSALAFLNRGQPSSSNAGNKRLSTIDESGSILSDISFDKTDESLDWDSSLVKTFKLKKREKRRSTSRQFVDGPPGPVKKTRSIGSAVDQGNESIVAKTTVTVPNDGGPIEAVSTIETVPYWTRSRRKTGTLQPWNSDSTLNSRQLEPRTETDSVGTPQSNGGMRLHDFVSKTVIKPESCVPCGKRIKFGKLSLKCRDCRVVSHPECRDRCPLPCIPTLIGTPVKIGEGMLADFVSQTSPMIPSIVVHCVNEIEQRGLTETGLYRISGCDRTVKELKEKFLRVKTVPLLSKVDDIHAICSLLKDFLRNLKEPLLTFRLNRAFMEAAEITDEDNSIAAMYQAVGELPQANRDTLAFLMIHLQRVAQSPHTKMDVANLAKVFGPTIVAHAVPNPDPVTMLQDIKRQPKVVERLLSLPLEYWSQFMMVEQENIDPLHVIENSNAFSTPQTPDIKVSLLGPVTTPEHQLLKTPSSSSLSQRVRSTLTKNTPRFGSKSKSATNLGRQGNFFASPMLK
Consider `Cc1cc(C)n(CC(=O)N2c3ccccc3Sc3ccccc32)n1`, for which the inhibition was 4.56% (inactive).

With `Cc1nn(CC(O)CN2c3ccccc3Sc3ccccc32)c(C)c1Br` (centres undefined), the inhibition is 7.34% (inactive).

Take `COc1ccc(NCc2ccc([N+](=O)[O-])s2)cc1`: the inhibition was 23.5% (inactive).

On to `COc1ccccc1NCc1ccc([N+](=O)[O-])s1`, for which the inhibition was 15.3% (inactive).

For the molecule `Cc1ccc(Sc2ccc(N)cc2C#N)cc1`, the inhibition was 4.36% (inactive).

`COC(=O)c1ccc(Sc2ccc(C)cc2)c(N)c1`: the inhibition is 9.92% (inactive).

Turning to `NC(=S)c1ccc(OCCCc2ccccc2)cc1`, the inhibition was 8.89% (inactive).

Take `Nc1ccc(C(=O)OCCc2ccccc2)cc1`: the inhibition was 6.65% (inactive).

Regarding `CC(=O)NC(Cc1ccc(C(C)C)cc1)C(=O)NC1CCN(c2nc(C)cc(C)n2)CC1` (centres undefined), the inhibition was 7.86% (inactive).

On to `CC(c1ccc2ccccc2c1)c1ccccc1C(=O)O` (centres undefined), for which the inhibition was 5.25% (inactive).

In the case of `N#C/C(=C\c1ccc(N2CCOCC2)cc1)c1ccccc1`, the inhibition was -4.89% (inactive).

With `N#C/C(=C/c1ccc(N2CCOCC2)o1)c1ccc(Cl)cc1`, the inhibition is 41.4% (inactive).

For the molecule `N#C/C(=C/c1ccc(N2CCCCCC2)o1)c1ccc(Cl)cc1`, the inhibition is 38.4% (inactive).

`N#C/C(=C/c1ccc(N2CCOCC2)o1)c1ccc(Br)cc1`: the inhibition is 27% (inactive).

As to `CCN(CC)c1ccc(C=C2C(=O)OC3(CCCCC3)OC2=O)cc1`, the inhibition was 4.11% (inactive).

On to `CN(C)c1ccc(C=C2SC(=S)N(Cc3ccco3)C2=O)cc1`, for which the inhibition is 9.1% (inactive).

For the molecule `O=C1c2cccc3cccc(c23)C(=O)N1Cc1ccco1`, the inhibition was 6.44% (inactive).

As for `CCN(CC)c1ccc(C=C2C(=O)OC3(CCCC3)OC2=O)cc1`, the inhibition was 14.2% (inactive).

For `COC(=O)C1=C(C)N(Cc2ccco2)C(=O)/C1=C\c1ccc(N(C)C)cc1`, the inhibition is 1.57% (inactive).

With `O=C1c2ccccc2C(=O)N1Cc1ccco1`, the inhibition is 8.18% (inactive).

Take `COCCNC(=S)N/N=C/c1c2ccccc2cc2ccccc12`: the inhibition was 6.58% (inactive).

Consider `COc1ccccc1CC(=O)Nc1ccc2c(C)cc(=O)oc2c1`, for which the inhibition is 4.86% (inactive).

Consider `COC(=O)C(CC(C)C)NC(=O)c1cccs1` (centres undefined), for which the inhibition is 0.95% (inactive).

Turning to `COc1ccc(N=C2S/C(=C\c3cccs3)C(=O)N2CC(C)C)cc1`, the inhibition is 12.5% (inactive).

On to `O=C(CN1CCN(Cc2cccc(C(F)(F)F)c2)CC1)NCC(=O)Nc1ccc(F)c(F)c1F`, for which the inhibition was 3.75% (inactive).

As to `O=C(CN1CCCCC1)NCC(=O)Nc1ccc(F)c(F)c1F`, the inhibition is -2.94% (inactive).

With `CC(C(=O)Nc1ccc(F)c(F)c1F)N1CCCCCC1` (centres undefined), the inhibition was 9.76% (inactive).

Take `CC(C(=O)NCC(=O)Nc1ccc(F)c(F)c1F)N1CCN(Cc2ccc(C#N)cc2)CC1` (centres undefined): the inhibition is -0.12% (inactive).

As to `COc1ccc(N(CC(C)C)S(=O)(=O)c2nnc(NC(=O)CC(C)C)s2)cc1`, the inhibition is 2.69% (inactive).

On to `CC(=O)Nc1cc(-c2ccccc2)nn1Cc1ccc(Cl)cc1`, for which the inhibition is -1.04% (inactive).

Turning to `[O-]/[N+](=N\Nc1ccc(Cl)cc1)c1ccccc1`, the inhibition is 9.79% (inactive).

Take `CN(C)c1ccc(/C=C/c2cc[n+](C)cc2)cc1`: the inhibition is 22.9% (inactive).

As to `CC[n+]1ccccc1/C=C/c1ccc(N(C)C)cc1`, the inhibition is 10.2% (inactive).

On to `CC[n+]1cc(C)ccc1/C=C/c1ccc(N(C)C)cc1`, for which the inhibition was 7.19% (inactive).

As for `CN1C=C/C(=C\c2cc[n+](C)c3ccccc23)c2ccccc21`, the inhibition is -0.62% (inactive).

Turning to `CN(C)c1ccc(C=Cc2ccnc3c(O)cccc23)cc1`, the inhibition was 8.47% (inactive).

With `CN1/C(=C/c2cc[n+](C)c3ccccc23)C=Cc2ccccc21`, the inhibition is 31.4% (inactive).

As to `Fc1ccc(C2CC(c3ccco3)n3ncnc3N2)cc1` (centres undefined), the inhibition is -3.61% (inactive).

For `Cc1cc(C(=O)Nc2sccc2C(N)=O)c(C)o1`, the inhibition was 2.82% (inactive).

Consider `CCc1ccc2oc(C(=O)Nc3cccnc3)c(C)c2c1`, for which the inhibition was 3.43% (inactive).

With `COc1ccc(NC(=O)NC(C)c2ccccc2)cc1` (centres undefined), the inhibition was 7.88% (inactive).

As to `CN1CCN(c2nc3ccccn3c(=O)c2/C=C(\C#N)S(=O)(=O)c2ccccc2)CC1`, the inhibition is 10.8% (inactive).

For the molecule `O=C(CCN1C(=O)C2C3CC(C(Br)C3Br)C2C1=O)OCC(=O)c1ccccc1` (centres undefined), the inhibition was 7.46% (inactive).

Consider `O=C(CNS(=O)(=O)c1ccc(Cl)cc1)NC1CCCCC1`, for which the inhibition was -0.07% (inactive).

`Cc1cc(C(=O)NCc2ccc(F)cc2)n(-c2ccccc2)n1`: the inhibition is 12.3% (inactive).

As to `COc1ccc(CN2CCN(CCCc3ccccc3)C(CCO)C2)c(OC)c1` (centres undefined), the inhibition was 3.22% (inactive).

Consider `COc1cccc(N2CCN(Cc3ncc(-c4ccccc4)o3)CC2)c1`, for which the inhibition was 7.37% (inactive).

As to `Cc1cc(=O)[nH]c(N/N=C/c2c[nH]c3ccccc23)n1`, the inhibition was 22.9% (inactive).

For the molecule `Cc1cc(N/N=C/c2c[nH]c3ccccc23)c2ccccc2n1`, the inhibition is -1.16% (inactive).

For the molecule `Cc1ccccc1/C=N/Nc1nc2ccccc2[nH]1`, the inhibition is 18.4% (inactive).

As to `Cc1ccc(/C=N/Nc2nc3ccccc3[nH]2)s1`, the inhibition is -6% (inactive).

As to `Fc1c(F)c(F)c(N/N=C/c2c[nH]c3ccccc23)c(F)c1F`, the inhibition is 3.69% (inactive).

Regarding `CC(C)n1c(/N=C/c2c[nH]c3ccccc23)nc2ccccc21`, the inhibition was 1.11% (inactive).

For `Cn1c(/N=C/c2c[nH]c3ccccc23)nc2ccccc21`, the inhibition was 8.49% (inactive).

As for `COc1ccc(/C=N/Nc2nc3ccccc3[nH]2)c(OC)c1OC`, the inhibition is 12.8% (inactive).

For the molecule `Cc1ccc(-c2nc(C3CCN(S(C)(=O)=O)CC3)no2)cc1`, the inhibition is 10.6% (inactive).

`O=C1NC(Cc2ccccc2)c2nc3ccc(Cl)cc3c(=O)n2-c2ncccc21` (centres undefined): the inhibition is 7.29% (inactive).

Regarding `CC(NS(C)(=O)=O)C(c1cccs1)N1CCN(C)CC1` (centres undefined), the inhibition is 10.3% (inactive).

`CCOC(=O)N1CCN(CC(O)COc2ccc(C(C)C)c(C)c2)CC1` (centres undefined): the inhibition is 5.78% (inactive).

With `COCC1CCCCN1C(=O)c1ccc(OC2CCN(CCc3ccccc3)CC2)cc1` (centres undefined), the inhibition is 10.2% (inactive).

`COC(=O)c1cc(S(=O)(=O)N2CCC(c3cc(OC)ccc3OC)C2)c[nH]1` (centres undefined): the inhibition was 8.61% (inactive).

In the case of `Cc1ccc(-c2sc(C)nc2CC(=O)O)cc1`, the inhibition is 13.9% (inactive).

In the case of `O=C(Nc1cccc(-n2cnnn2)c1)c1cc(Cl)nc(Cl)c1`, the inhibition is 9.64% (inactive).

`COc1ccccc1/C=C/C(=O)OCc1nc2ccccc2c(=O)[nH]1`: the inhibition was 7.19% (inactive).

The values above are taken from PubChem BioAssay AID624330 (Southern Research Specialized Biocontainment Screening …, 2012).
